The subject of test [1] is Plasmodium falciparum Sir2 (PF13_0152, Sir2A). Kind of test: Plasmodium falciparum Sir2A binding compounds – biochemical, small-molecule microarray, 635 nm fluorescence, primary screen (AID 1098).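 Also: score merges spot fluorescence intensity with its signal-to-noise ratio.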 The settings on record: fluorescence 635 nm, higher = more signal.
Test [2] is described as follows: probe aDKK1 binding to arrayed compounds – biochemical, biotinylated probe, 635/667 nm fluorescence, primary screen (AID 1099).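 Also: score merges 667nm spot fluorescence with signal to noise across triplicate slides.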 Conditions: small-molecule microarray, higher = more signal.
Test [3] can be described thus: probe aCHRDL2 binding to arrayed compounds – biochemical, biotinylated probe, 635/667 nm fluorescence, primary screen (AID 1100). The settings on record: small-molecule microarray, higher = more signal.
Test [4] in a line: change in splice reporter luminescence, either direction, cell-based, HEK293, spliceosome inhibition project, primary screen (AID 1101).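 Also: HEK293 cells carrying a splicing-competent luciferase reporter gene; test concentration not given here.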 The settings on record: HEK293 splicing luciferase reporter, 24 h, higher = more signal, called active from +8 up or from −8 down. On the technique in general: A reporter such as luciferase makes a cellular process visible.
Test [5] deals with Fibroblast growth factor 10 (Homo sapiens) (UniProt O15520). Briefly: compounds binding fibroblast growth factor 10 – biochemical, small-molecule microarray, 635 nm fluorescence, primary screen (AID 1102). The settings on record: FGF10 binding, fluorescence 635 nm, higher = more signal.
Fibroblast growth factor 10 (Homo sapiens), sequence (O15520 whole entry, looked up): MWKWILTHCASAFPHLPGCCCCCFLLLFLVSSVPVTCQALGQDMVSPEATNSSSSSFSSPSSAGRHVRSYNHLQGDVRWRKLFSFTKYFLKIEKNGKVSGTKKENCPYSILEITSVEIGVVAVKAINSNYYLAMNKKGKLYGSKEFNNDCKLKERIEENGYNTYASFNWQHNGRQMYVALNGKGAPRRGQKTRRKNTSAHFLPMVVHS
Test [6] relates to glycogen synthase kinase-3 (GSK3A per assay name; protocol says GSK3B). Kind of test: compounds binding glycogen synthase kinase-3 – biochemical, small-molecule microarray, 635 nm fluorescence, GSK3A, primary screen (AID 1103). Also: the record names both GSK3A and GSK3B. The settings on record: fluorescence 635 nm, higher = more signal.
Test [7] addresses Epidermal growth factor receptor (Homo sapiens) (UniProt P00533). Briefly: compounds binding epidermal growth factor receptor – biochemical, small-molecule microarray, 635 nm fluorescence, primary screen (AID 1104).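 Also: score merges 667 nm emission intensity with spot signal to noise over triplicate slides.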 Conditions: EGFR binding, higher = more signal.
Test [8] concerns the target Follistatin-related protein 3 (Homo sapiens) (UniProt O95633). Kind of test: compounds binding follistatin-related protein 3 – biochemical, small-molecule microarray, 635 nm fluorescence, primary screen (AID 1105).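 Also: score merges emission near 667 nm and signal to noise per printed spot across three slides.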 Conditions: FSTL3 binding, higher = more signal.
The target of test [9] is Dickkopf-related protein 1 (Homo sapiens) (UniProt O94907). Briefly: small molecules binding DKK1 protein – biochemical, small-molecule microarray, 635 nm fluorescence scan, primary screen (AID 1106).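 Also: score merges emission near 667 nm with signal to noise over three replicate slides.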 The settings on record: higher = more signal.
Dickkopf-related protein 1 (Homo sapiens), sequence (O94907 whole entry, looked up): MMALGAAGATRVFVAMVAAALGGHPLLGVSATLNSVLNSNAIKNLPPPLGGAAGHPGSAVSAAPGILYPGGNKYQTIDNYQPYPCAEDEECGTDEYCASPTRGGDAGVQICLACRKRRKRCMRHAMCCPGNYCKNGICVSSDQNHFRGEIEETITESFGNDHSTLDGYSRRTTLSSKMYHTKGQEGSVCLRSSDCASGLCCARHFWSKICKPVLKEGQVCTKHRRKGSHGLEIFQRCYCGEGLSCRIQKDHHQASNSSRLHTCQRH
For test [10], the system named is Inhibin beta A chain (activin A). Briefly: small molecules binding activin A – biochemical, small-molecule microarray, 635 nm fluorescence scan, primary screen (AID 1107).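 Also: mouse activin A protein probed at 4.33 µg/mL on printed slides; score merges bound-protein fluorescence near 667 nm with spot signal-to-noise.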 The settings on record: INHBA, higher = more signal.
The test system of test [11] is Human papillomavirus type 1a protein E7 (residues 44-93). Kind of test: small molecules binding HPV E7 44-93 – biochemical, small-molecule microarray, residues 44-93, 635 nm fluorescence, primary screen (AID 1108).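 Also: E7 fragment applied at 1 µg/mL in TBST for 1 h at 4 C; score combines spot fluorescence with its signal to noise ratio.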 Conditions: fluorescence 635 nm, higher = more signal.
A short description of test [12]: hepatitis C replication reporter changes, two-sided – Huh7 cells, luciferase reporter, HCV replication inhibitor project, primary screen (AID 1109).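 Also: huh7 hepatoma cells harbouring a luciferase neomycin HCV replicon reporter; luciferase luminescence as measure of HCV replicon replication; test concentration not given here.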 Conditions: Huh7 HCV replicon luciferase reporter, 48 h; higher = more signal.
The target of test [13] is Left-right determination factor 2 (Homo sapiens) (UniProt O00292). Briefly: small molecules binding LEFTY2 protein – biochemical, small-molecule microarray, 635 nm fluorescence scan, primary screen (AID 1110). Conditions: higher = more signal.
Left-right determination factor 2 (Homo sapiens), sequence (O00292 whole entry, looked up): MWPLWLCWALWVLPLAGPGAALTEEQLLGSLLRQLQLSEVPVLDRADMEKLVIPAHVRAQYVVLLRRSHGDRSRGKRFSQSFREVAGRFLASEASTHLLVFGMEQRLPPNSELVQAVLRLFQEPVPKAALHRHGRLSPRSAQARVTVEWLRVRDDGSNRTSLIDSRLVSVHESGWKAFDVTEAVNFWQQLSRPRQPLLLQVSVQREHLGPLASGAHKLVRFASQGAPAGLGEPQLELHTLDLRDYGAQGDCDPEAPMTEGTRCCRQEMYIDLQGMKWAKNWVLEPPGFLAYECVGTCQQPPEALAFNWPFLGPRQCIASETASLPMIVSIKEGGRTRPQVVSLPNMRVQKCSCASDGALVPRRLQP
Test [14] concerns the target Calmodulin-1 (Homo sapiens) (UniProt P0DP23). Kind of test: small molecules binding calmodulin-1 with EGTA – biochemical, small-molecule microarray, Cy5-labelled CALM1, profiling panel (AID 1111).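 Also: labelled calmodulin applied in Tris saline Tween buffer holding calcium plus EGTA and DTT.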 The settings on record: Cy5-CALM1 binding fluorescence, higher = more signal.
Test [15] has the same target. Kind of test: small molecules binding Ca-loaded calmodulin-1 – biochemical, small-molecule microarray, Cy5-labelled CALM1, plus calcium, artefact control for SMM control-protein annotation, profiling panel (AID 1112).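 Also: score merges spot fluorescence with signal to noise from triplicate slides.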 The settings on record: Cy5-CALM1 binding fluorescence, higher = more signal.
Test [16] can be described thus: probe aWnt5a binding to arrayed compounds – biochemical, biotinylated probe, 635/667 nm fluorescence, primary screen (AID 1113).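 Also: score merges 667 nm fluorescence intensity with signal-to-noise per printed feature.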 The settings on record: small-molecule microarray, higher = more signal.
The nature of test [17]: probe aShh binding to arrayed compounds – biochemical, biotinylated probe, 635/667 nm fluorescence, primary screen (AID 1114).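 Also: probe is biotin-labelled aShh protein from a stem cell growth factor screen; measures binding of labelled protein to compounds printed on the slide; score merges feature fluorescence at 667 nm with signal-to-noise.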 The settings on record: small-molecule microarray, higher = more signal.
Test [18] is described as follows: probe aNog binding to arrayed compounds – biochemical, biotinylated probe, 635/667 nm fluorescence, primary screen (AID 1115).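 Also: probe is biotinylated aNog protein used at 0.15 µg/mL for 1 h at 4 C; z-score combines 667 nm fluorescence of each spot with its signal to noise.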 Conditions: small-molecule microarray, higher = more signal.
In test [19] the target is Torsin-1A-interacting protein 1 (Homo sapiens) (UniProt Q5JTV8). Briefly: compound microarray binding of lysate hLAP1 – cell lysate, small-molecule microarray, COS7 lysate, 635/667 nm fluorescence, primary screen (AID 1116). The settings on record: 635 nm fluorescence, higher = more signal.
Torsin-1A-interacting protein 1 (Homo sapiens), sequence (Q5JTV8 whole entry, looked up): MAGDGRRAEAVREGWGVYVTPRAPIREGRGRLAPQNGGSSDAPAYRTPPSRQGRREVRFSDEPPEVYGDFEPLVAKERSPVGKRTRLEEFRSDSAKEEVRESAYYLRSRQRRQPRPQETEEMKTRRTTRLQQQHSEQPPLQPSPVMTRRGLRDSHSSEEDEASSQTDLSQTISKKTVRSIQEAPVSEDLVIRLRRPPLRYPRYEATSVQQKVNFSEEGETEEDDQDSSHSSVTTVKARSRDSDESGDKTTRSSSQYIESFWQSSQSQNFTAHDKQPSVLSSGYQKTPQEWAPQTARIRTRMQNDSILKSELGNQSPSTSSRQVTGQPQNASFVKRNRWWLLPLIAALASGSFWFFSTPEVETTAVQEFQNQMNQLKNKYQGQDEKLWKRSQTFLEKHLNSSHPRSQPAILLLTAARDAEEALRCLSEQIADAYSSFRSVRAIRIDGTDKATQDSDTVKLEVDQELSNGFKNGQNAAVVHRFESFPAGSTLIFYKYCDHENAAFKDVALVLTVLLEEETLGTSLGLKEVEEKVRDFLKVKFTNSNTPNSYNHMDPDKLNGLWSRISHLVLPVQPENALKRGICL
For test [20], the target named is Alpha-bungarotoxin (Bungarus multicinctus) (UniProt P60615). Kind of test: compounds binding labelled alpha-BTX control protein – biochemical, small-molecule microarray, Alexa647 label, 635/667 nm fluorescence, artefact control for SMM control protein annotation, profiling panel (AID 1117). The settings on record: alpha-BTX-A647 binding fluorescence, higher = more signal.
Alpha-bungarotoxin (Bungarus multicinctus), sequence (P60615 whole entry, looked up): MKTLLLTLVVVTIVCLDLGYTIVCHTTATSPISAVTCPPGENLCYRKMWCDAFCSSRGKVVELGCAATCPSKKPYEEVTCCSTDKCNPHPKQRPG

Activity calls are given as the source filed them.

Follistatin-related protein 3 (Homo sapiens), sequence (O95633 whole entry, looked up): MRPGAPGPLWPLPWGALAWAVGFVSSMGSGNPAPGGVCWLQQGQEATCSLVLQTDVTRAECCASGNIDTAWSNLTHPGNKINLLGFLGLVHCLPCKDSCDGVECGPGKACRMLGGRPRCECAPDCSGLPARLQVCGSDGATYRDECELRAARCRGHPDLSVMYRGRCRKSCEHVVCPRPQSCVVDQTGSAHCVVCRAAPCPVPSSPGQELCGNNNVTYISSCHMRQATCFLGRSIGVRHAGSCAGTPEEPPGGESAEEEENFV
Epidermal growth factor receptor (Homo sapiens), sequence (P00533 whole entry, looked up): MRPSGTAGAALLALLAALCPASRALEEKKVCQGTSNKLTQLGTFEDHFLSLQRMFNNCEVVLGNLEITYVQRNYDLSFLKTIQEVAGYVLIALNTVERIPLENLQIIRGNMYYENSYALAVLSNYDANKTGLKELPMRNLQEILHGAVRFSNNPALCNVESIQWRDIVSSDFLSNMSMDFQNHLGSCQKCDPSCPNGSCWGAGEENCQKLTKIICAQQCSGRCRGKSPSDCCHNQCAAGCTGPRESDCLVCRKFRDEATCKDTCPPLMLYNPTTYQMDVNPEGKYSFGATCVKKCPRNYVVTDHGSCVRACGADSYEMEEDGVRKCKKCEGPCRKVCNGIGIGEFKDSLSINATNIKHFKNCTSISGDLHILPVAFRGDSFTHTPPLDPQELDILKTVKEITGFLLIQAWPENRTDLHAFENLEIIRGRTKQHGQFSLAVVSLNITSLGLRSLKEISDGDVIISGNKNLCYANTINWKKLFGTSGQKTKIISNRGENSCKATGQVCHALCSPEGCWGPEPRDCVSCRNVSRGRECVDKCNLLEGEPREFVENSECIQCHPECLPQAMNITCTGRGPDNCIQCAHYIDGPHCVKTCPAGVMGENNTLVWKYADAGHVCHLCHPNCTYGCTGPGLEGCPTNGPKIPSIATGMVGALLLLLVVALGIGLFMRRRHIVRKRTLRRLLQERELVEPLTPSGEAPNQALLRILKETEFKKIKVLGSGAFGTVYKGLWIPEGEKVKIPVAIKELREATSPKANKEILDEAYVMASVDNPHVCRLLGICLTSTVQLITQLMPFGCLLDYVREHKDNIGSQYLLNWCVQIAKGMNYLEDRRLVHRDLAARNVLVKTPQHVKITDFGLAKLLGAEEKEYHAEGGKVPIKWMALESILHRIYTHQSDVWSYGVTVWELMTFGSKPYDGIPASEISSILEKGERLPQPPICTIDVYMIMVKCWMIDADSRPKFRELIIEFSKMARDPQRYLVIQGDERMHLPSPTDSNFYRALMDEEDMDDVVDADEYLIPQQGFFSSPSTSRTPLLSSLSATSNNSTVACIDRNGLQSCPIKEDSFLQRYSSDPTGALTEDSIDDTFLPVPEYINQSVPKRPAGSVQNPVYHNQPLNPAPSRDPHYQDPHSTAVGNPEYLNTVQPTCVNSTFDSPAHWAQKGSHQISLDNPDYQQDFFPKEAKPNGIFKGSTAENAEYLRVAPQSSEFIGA

On to `CCCCCCCCCCC(O)C1C=CC2C(=O)N(c3ccccc3)C(=O)C2N1Nc1ccccc1F` (stereo not given), for which the composite z-score is 0.565 in test [1]; 0.0158 in test [2]; 0.973 in [3]; -0.387 in test [5]; -0.676 in test [6]; -0.571 in [7]. Besides, the composite z-score was -0.292 in test [8]; -0.867 in test [9]; 1.21 in test [10]; 0.648 in test [11]; -0.24 in test [13]; 1.03 in test [14]. Also, the composite z-score in test [15] was 1.07; in [16], -0.0715; in test [17], 0.246; in test [18] it was 0.238; in test [19], 0.0092; in test [20], 0.533. Besides, the figures for the z-score in test [4] and in test [12] were 1.25 (inactive) and -0.211, respectively.

`COc1ccc([Si](C)(C)[C@H]2[C@H](CCO)O[C@@]3(C(=O)N(Cc4ccccc4)c4ccc(N5CCOC5=O)cc43)[C@@H]2C)cc1`: the composite z-score in [1] is 0.821; in test [2] it was 0.0261; in test [3], -0.214; in test [5], 0.977; in test [6] it was 0.411; in test [7] it was 0.398. Moreover, the composite z-score in test [8] amounted to 0.277; in [9], 0.0837; in [10], 0.212; in test [11], 0.27; in [13], 0.28; in test [14] it was 0.284. Besides, the composite z-score in test [15] is 0.299; in test [16], -0.0239; in test [17], 0.0062; in test [18], 0.325; in test [19], 0.673; in test [20], 0.0997. The z-score is -0.711 (inactive) in test [4] and -4.13 in test [12].

Take `C=CCNC(=O)[C@@H]1[C@H]2C(=O)O[C@H](c3ccccc3)[C@H](c3ccccc3)N2[C@H](c2ccc(OCCO)cc2)[C@@]12C(=O)N(C(=O)OCCOC)c1ccc(C#CCCO)cc12`: the composite z-score in [1] was 1.12; in [2] it was -0.0139; in test [3], 0.171; in test [5] it was 0.637; in test [6], 1.28; in test [7], 0.635. Also, the composite z-score in test [8] turned out to be 1.24; in test [9] it was 0.646; in [10] it was 0.63; in test [11], 1.33; in [13] it was 0.909; in [14], 0.88. Further, the composite z-score in [15] is -0.381; in [16], 0.0229; in test [17], -0.0769; in test [18] it was -0.519; in test [19] it was 0.262; in test [20], 1.35. Also, the z-score was -1.53 (inactive) in test [4] and -0.459 in test [12].

On to `COC(=O)[C@@]1(Cc2ccccc2CN=[N+]=[N-])N=C(c2ccc(OCCCO)cc2)O[C@H]1c1ccccc1CN=[N+]=[N-]`, for which the composite z-score in test [1] is 1.32; in test [2], -0.0486; in test [3], 1.02; in [5], -0.304; in test [6], -0.568; in test [7], -1.48. Further, the composite z-score in test [8] is -0.774; in [9], -1.02; in test [10], -0.0879; in [11], 0.445; in test [13], -2.01; in [14] it was 0.0829. Also, the composite z-score in test [15] is 0.526; in [16] it was 0.0733; in test [17] it was -0.156; in test [18], 0.96; in test [19], 1.1; in [20] it was 0.0937. Further, the results for the z-score in [4] and in test [12] were -1.34 (inactive) and -2.92, respectively.

Take `COc1ccc(C(O)C2C=CC3C(=O)N(c4ccccc4)C(=O)C3N2Nc2ccccc2F)cc1` (stereo not given): the composite z-score was 1.47 in test [1]; 0.447 in test [2]; 1 in test [3]; 0.111 in test [5]; 0.102 in [6]; -0.296 in test [7]. In addition, the composite z-score is 0.0817 in [8]; -0.81 in test [9]; 0.685 in test [10]; 0.726 in [11]; -0.591 in [13]; 0.528 in test [14]. Besides, the composite z-score in [15] was 0.062; in [16], -0.0991; in test [17] it was 0.0062; in test [18], 0.853; in [19], 0.982; in test [20], 1.01. In addition, the values for the z-score in [4] and in test [12] were 0.747 (inactive) and -0.139, respectively.

For the origin of these results see PubChem BioAssay.
